# In the supplement of paper PMC4206461:
# Tested on: Pseudomonas aeruginosa PA14 wild type
# Experiment: respiration area under curve with compound as sole nitrogen source, 24 h (OmniLog AUC (arbitrary units)); higher = more respiration / better utilisation as nitrogen source
# Method: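 Biolog Phenotype MicroArray plates PM6-PM8: each di/tripeptide is the sole nitrogen source (IF-0 medium with succinate/ferric citrate and dye mix A). Tetrazolium reduction was read in the OmniLog every 15 min for 24 h at 37°C and summarised as area under the respiration curve (arbitrary units). The paper counts values below 2000 as no respiration and above 8000 as solid respiration. Replicate datasets are averaged.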
row,Compound,respiration area under curve
1,CC(C)C[C@H](NC(=O)CNC(=O)CN)C(=O)O (plate: PM8),10400 (active)
2,CC(C)C[C@@H](NC(=O)CNC(=O)CN)C(=O)O (plate: PM8),5880 (active)
